Results reported in PubChem BioAssay (NCI).
The panel holds about 83,000 compounds, 20% with a hit somewhere; the sample as a whole holds those more often.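 Compound tested at a single concentration for 48 hours in 96-well plates; a percent growth value below 10 was scored as active.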 Values without a mark were called inactive. The source made the active and inactive calls.

Experiments:
Assay in all cases: NCI-60 one-dose screen, 48 h (100 = growth as untreated, 0 = no growth, -100 = all killed)
Details in all cases: 10 µM unless noted
NCI-H23 lung = tested on: NCI-H23 lung
NCI-H226 lung = tested on: NCI-H226 lung
NCI-H322M lung = tested on: NCI-H322M lung
HOP-62 NSCLC = tested on: HOP-62 NSCLC
NCI-H460 lung = tested on: NCI-H460 lung
HOP-92 NSCLC = tested on: HOP-92 NSCLC
A549/ATCC NSCLC = tested on: A549/ATCC NSCLC
786-0 renal = tested on: 786-0 renal
COLO 205 colon = tested on: COLO 205 colon
DU-145 prostate = tested on: DU-145 prostate
K-562 leukemia = tested on: K-562 leukemia
MALME-3M melanoma = tested on: MALME-3M melanoma
MDA-MB-231 breast = tested on: MDA-MB-231 breast
RXF 393 renal = tested on: RXF 393 renal
SF-268 CNS = tested on: SF-268 CNS
SF-295 CNS = tested on: SF-295 CNS
SF-539 CNS = tested on: SF-539 CNS
UACC-257 melanoma = tested on: UACC-257 melanoma
M14 melanoma = tested on: M14 melanoma

Compound	growth (NCI-H23 lung)	growth (NCI-H226 lung)	growth (NCI-H322M lung)	growth (HOP-62 NSCLC)	growth (NCI-H460 lung)	growth (HOP-92 NSCLC)	growth (A549/ATCC NSCLC)	growth (786-0 renal)	growth (COLO 205 colon)	growth (DU-145 prostate)	growth (K-562 leukemia)	growth (MALME-3M melanoma)	growth (MDA-MB-231 breast)	growth (RXF 393 renal)	growth (SF-268 CNS)	growth (SF-295 CNS)	growth (SF-539 CNS)	growth (UACC-257 melanoma)	growth (M14 melanoma)
CCOC(=O)c1sc(NC(=O)COc2cccc(/C=C3\Cc4ccc(Cl)cc4C3=O)c2)nc1C	93.1%	95.4%	130%	107%	103%	96.7%	107%	99.5%	116%	117%	89.9%	138%	81.1%	131%	116%	125%	107%	110%	110%
CN1C(=O)C(C2=NN(C=O)C(c3ccc(F)cc3)C2)C(=O)N(C)C1=O (stereo not drawn)	99%	85.2%	106%	84.4%	102%	91.7%	74.7%	100%	104%	106%	94.2%	95.8%	106%	95.5%	96.9%	99.2%	102%	69.3%	98.5%
O=Cc1ncc(-c2ccc(C(F)(F)F)cc2)c(NC2CCCCCC2)n1	-73.1% [100 µM] (active)	28.2% [100 µM]	-5.95% [100 µM] (active)	-94.9% [100 µM] (active)	-51.3% [100 µM] (active)	-95.4% [100 µM] (active)	-79.2% [100 µM] (active)	-82.1% [100 µM] (active)	-60.5% [100 µM] (active)	-92.9% [100 µM] (active)	-50.2% [100 µM] (active)	-92% [100 µM] (active)	-87.8% [100 µM] (active)	-80.2% [100 µM] (active)	-83.9% [100 µM] (active)	-86.3% [100 µM] (active)	-96.8% [100 µM] (active)	-92% [100 µM] (active)	-91.6% [100 µM] (active)
O=C(Nc1ccccc1)c1cc(-n2cnc([N+](=O)[O-])c2)cc(-n2cnc([N+](=O)[O-])c2)n1	98.6%	86.2%	92%	102%	119%	49.7%	87%	102%	97.4%	110%	86.5%	94.4%	88.6%	-14.6% (active)	119%	130%	102%	89.3%	94.6%
COc1cc(/C=C/C(=O)CC(=O)/C=C/c2ccc(OC(=O)CCNC34CC5CC(CC(C5)C3)C4)c(OC)c2)ccc1OC(=O)CCNC12CC3CC(CC(C3)C1)C2	28.5%	39.8%	63.4%	66.9%	10.3%	18.5%	63.1%	16.7%	45.9%	-7.16% (active)	7.62% (active)	38.6%	52.4%	-37.7% (active)	16.5%	51%	-18.2% (active)	73.9%	16.5%
O=C(CNC(=O)c1cccc2ccccc12)Nc1ccccc1Cc1ccccc1	52.1% [5 µM]	72.3% [5 µM]	78.4% [5 µM]	36.4% [5 µM]	17.9% [5 µM]	53.5% [5 µM]	27% [5 µM]	45.3% [5 µM]	29.4% [5 µM]	48.4% [5 µM]	12.3% [5 µM]	46.8% [5 µM]	64.1% [5 µM]	47.2% [5 µM]	48.6% [5 µM]	17.1% [5 µM]	26.7% [5 µM]	25.4% [5 µM]	10.6% [5 µM]
O=C(CNC(=O)c1cccc2ccccc12)Nc1ccccc1Oc1ccc(O)cc1	37.2% [5 µM]	62.7% [5 µM]	41.3% [5 µM]	35.7% [5 µM]	14.5% [5 µM]	77.5% [5 µM]	27.4% [5 µM]	29.3% [5 µM]	5.7% [5 µM] (active)	19.5% [5 µM]	9.54% [5 µM] (active)	57.9% [5 µM]	47.7% [5 µM]	-2.89% [5 µM] (active)	51.7% [5 µM]	6.5% [5 µM] (active)	-11% [5 µM] (active)	76.7% [5 µM]	9.58% [5 µM] (active)
